# Measured values published in PMC7862700, “An all-to-all approach to the identification of sequence-specific readers for epigenetic DNA modifications on cytosine”.
# What was measured:
# Assay in all cases: DAPPL (digital affinity profiling via proximity ligation, sequencing); 10 mM Tris-HCl pH 7.5, 50 mM NaCl, 1 mM DTT, 4% glycerol, room temperature, 30 min; GST-TFs on glutathione beads, 16-mer random dsDNA library, 0.1% formaldehyde crosslink after washing; high values mean tight binding
# [1] = biological target: T1, FEV (Homo sapiens, UniProt Q99581 1-238); conditions: protein: recombinant; tags: N-terminal GST; dsDNA, one strand shown
# T1 sequence: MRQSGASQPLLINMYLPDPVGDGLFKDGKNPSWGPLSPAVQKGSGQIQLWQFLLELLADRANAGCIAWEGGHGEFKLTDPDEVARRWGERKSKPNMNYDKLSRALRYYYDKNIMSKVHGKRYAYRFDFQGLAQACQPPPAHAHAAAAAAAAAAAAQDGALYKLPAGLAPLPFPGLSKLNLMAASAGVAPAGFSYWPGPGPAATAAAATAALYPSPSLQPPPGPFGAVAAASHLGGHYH
# Procedure, shortened: (§1)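 Binding signal is defined as a hexamer's read frequency for one factor over its frequency for the tag-only sample. To obtain reads, GST-fused human transcription factors were expressed in yeast, captured on glutathione beads, barcoded with DNA and pooled with that sample. Pools met 200 nmole of a 16-mer random double-stranded DNA library in Tris/NaCl/DTT/glycerol buffer for 30 min at room temperature before washing, 0.1% formaldehyde crosslinking, proximity ligation (BsaI/T4 ligase, 1 h, 37 °C), PCR and Illumina NextSeq500 sequencing.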
# [2] = biological target: ETV5 (Homo sapiens, UniProt P41161 1-510); conditions: protein: recombinant; tags: N-terminal GST; dsDNA, one strand shown
# Procedure, shortened: as §1
# [3] = biological target: HSF1 (Homo sapiens, UniProt Q00613 1-529); conditions: protein: recombinant; tags: N-terminal GST; chain copies: 3; dsDNA, one strand shown
# Procedure, shortened: as §1
# [4] = biological target: T2, SPIC (Homo sapiens, UniProt Q8N5J4 1-248); conditions: protein: recombinant; tags: N-terminal GST; dsDNA, one strand shown
# T2 sequence: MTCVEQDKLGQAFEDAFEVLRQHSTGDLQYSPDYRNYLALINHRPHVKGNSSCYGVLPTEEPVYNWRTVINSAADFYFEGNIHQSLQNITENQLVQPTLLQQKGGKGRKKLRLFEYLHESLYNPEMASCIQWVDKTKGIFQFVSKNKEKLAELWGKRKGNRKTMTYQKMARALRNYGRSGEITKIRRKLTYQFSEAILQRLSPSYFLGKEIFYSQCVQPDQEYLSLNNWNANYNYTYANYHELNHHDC
# Procedure, shortened: as §1
# [5] = biological target: ELF4 (Homo sapiens, UniProt Q99607 1-663); conditions: protein: recombinant; tags: N-terminal GST; dsDNA, one strand shown
# Procedure, shortened: as §1
# [6] = biological target: T3, ELK4 (Homo sapiens, UniProt P28324-2 1-405); conditions: protein: recombinant; tags: N-terminal GST; dsDNA, one strand shown
# T3 sequence: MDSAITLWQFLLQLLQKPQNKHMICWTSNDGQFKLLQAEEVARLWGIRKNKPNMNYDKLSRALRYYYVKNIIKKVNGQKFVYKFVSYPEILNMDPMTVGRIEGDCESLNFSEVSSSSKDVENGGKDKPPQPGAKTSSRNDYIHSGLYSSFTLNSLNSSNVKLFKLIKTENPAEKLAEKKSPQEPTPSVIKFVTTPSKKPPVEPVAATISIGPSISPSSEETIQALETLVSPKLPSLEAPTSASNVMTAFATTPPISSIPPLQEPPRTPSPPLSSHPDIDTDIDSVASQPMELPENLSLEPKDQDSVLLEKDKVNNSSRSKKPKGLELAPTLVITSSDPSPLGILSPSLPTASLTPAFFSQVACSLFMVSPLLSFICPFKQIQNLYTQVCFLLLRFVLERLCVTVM
# Procedure, shortened: as §1
# [7] = biological target: T4, ETV2 (Homo sapiens, UniProt O00321 1-342); conditions: protein: recombinant; tags: N-terminal GST; dsDNA, one strand shown
# T4 sequence: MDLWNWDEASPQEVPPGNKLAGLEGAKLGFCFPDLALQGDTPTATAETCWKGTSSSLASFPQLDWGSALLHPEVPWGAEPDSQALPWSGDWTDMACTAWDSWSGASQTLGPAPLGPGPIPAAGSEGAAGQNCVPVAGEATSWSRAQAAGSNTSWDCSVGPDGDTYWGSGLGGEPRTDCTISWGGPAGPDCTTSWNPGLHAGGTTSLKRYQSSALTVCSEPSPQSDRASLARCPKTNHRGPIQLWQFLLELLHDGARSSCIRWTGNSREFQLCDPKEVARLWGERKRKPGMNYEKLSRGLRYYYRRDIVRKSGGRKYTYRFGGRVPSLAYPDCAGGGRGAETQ
# Procedure, shortened: as §1
# [8] = biological target: T5, ELF3 (Homo sapiens, UniProt P78545 1-371); conditions: protein: recombinant; tags: N-terminal GST; dsDNA, one strand shown
# T5 sequence: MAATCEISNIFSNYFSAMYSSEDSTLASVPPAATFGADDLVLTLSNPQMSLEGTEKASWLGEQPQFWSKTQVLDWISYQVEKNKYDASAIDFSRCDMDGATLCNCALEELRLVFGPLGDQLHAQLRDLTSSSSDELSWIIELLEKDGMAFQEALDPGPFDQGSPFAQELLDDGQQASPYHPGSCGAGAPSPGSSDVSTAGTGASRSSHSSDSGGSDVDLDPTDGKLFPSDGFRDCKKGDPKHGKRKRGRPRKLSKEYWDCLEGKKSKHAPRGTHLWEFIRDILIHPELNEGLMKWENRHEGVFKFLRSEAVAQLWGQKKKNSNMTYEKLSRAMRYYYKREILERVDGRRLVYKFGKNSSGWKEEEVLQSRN
# Procedure, shortened: as §1
# [9] = biological target: CRX (Homo sapiens, UniProt O43186 1-299); conditions: protein: recombinant; tags: N-terminal GST; dsDNA, one strand shown
# Procedure, shortened: as §1
# [10] = biological target: ETV1 (Homo sapiens, UniProt P50549 1-477); conditions: protein: recombinant; tags: N-terminal GST; dsDNA, one strand shown
# Procedure, shortened: as §1
# [11] = biological target: T6, ERF (Homo sapiens, UniProt P50548 1-548); conditions: protein: recombinant; tags: N-terminal GST; dsDNA, one strand shown
# T6 sequence: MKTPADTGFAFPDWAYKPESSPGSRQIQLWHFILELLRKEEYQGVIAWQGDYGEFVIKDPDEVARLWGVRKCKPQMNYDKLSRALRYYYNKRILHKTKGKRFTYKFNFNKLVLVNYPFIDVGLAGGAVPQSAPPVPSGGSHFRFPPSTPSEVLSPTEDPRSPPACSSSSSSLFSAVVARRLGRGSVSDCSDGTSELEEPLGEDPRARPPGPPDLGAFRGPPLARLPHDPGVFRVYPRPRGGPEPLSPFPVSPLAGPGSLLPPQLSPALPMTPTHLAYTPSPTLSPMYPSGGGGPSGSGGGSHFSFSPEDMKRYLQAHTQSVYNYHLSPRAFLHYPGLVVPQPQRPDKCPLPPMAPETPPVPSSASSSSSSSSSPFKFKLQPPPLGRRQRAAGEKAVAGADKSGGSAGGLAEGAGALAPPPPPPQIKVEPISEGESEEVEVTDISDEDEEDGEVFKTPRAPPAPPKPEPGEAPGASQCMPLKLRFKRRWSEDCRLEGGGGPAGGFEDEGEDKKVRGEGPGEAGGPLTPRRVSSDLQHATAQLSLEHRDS
# Procedure, shortened: as §1
# [12] = biological target: T7, ETV3L (Homo sapiens, UniProt Q6ZN32 1-361); conditions: protein: recombinant; tags: N-terminal GST; dsDNA, one strand shown
# T7 sequence: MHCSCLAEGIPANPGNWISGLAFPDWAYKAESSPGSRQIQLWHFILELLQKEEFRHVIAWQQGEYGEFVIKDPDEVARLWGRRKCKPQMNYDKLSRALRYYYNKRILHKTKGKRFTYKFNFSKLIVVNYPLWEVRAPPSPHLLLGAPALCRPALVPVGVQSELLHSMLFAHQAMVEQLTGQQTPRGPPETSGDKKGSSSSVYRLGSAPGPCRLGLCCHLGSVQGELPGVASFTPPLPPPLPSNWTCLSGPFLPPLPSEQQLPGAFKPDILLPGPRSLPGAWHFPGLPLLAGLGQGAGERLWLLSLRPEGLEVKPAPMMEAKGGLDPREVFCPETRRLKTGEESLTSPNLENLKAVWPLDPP
# Procedure, shortened: as §1
# [13] = biological target: T8, ETS2 (Homo sapiens, UniProt P15036 1-469); conditions: protein: recombinant; tags: N-terminal GST; dsDNA, one strand shown
# T8 sequence: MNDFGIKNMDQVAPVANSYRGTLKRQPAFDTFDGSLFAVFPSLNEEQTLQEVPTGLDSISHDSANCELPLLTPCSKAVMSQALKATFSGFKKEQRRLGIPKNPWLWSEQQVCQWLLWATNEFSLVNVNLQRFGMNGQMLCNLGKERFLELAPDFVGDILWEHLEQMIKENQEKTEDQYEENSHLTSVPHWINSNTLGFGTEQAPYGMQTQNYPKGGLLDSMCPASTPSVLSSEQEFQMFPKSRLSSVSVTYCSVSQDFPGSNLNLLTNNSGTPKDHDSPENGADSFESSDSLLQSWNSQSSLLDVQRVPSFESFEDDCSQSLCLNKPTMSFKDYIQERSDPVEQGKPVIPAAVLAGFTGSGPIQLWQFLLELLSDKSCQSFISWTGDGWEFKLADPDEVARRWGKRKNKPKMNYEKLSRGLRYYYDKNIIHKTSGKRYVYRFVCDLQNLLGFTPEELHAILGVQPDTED
# Procedure, shortened: as §1
# [14] = biological target: T9, SPDEF (Homo sapiens, UniProt O95238 1-335); conditions: protein: recombinant; tags: N-terminal GST; dsDNA, one strand shown
# T9 sequence: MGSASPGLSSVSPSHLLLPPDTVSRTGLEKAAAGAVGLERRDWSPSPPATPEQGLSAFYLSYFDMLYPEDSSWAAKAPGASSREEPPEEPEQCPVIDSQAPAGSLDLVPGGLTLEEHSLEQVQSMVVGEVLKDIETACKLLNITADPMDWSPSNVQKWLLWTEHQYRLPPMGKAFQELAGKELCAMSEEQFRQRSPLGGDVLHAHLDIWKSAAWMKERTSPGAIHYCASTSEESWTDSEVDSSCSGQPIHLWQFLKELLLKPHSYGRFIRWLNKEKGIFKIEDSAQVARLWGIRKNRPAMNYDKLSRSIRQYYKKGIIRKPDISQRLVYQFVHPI
# Procedure, shortened: as §1
# [15] = biological target: T10, ETV7 (Homo sapiens, UniProt Q9Y603 1-341); conditions: protein: recombinant; tags: N-terminal GST; dsDNA, one strand shown
# T10 sequence: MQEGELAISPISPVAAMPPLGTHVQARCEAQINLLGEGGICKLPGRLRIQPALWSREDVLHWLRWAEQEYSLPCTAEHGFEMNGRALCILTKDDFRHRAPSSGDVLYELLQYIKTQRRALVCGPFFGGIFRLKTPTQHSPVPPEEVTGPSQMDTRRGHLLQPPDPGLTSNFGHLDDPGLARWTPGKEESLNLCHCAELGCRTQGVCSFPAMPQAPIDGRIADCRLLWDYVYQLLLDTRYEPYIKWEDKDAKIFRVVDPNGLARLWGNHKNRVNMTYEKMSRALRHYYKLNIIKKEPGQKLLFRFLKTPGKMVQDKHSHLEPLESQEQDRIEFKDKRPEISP
# Procedure, shortened: as §1
# [16] = biological target: T11, ELF5 (Homo sapiens, UniProt Q9UKW6-2 1-255); conditions: protein: recombinant; tags: N-terminal GST; dsDNA, one strand shown
# T11 sequence: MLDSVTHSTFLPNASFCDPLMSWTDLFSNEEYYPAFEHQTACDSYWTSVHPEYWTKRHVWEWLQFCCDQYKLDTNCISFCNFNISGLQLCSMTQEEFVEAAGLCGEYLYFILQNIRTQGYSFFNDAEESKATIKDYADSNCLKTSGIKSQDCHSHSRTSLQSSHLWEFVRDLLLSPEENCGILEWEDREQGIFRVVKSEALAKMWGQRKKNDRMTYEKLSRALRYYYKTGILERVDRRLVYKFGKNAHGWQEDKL
# Procedure, shortened: as §1
# [17] = biological target: T12, ETV3 (Homo sapiens, UniProt P41162-2 1-143); conditions: protein: recombinant; tags: N-terminal GST; dsDNA, one strand shown
# T12 sequence: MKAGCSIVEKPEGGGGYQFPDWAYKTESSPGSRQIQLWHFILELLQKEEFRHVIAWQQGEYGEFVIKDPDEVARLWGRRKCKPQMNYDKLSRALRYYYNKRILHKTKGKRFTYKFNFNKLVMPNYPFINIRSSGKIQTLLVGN
# Procedure, shortened: as §1
# [18] = biological target: ETV6 (Homo sapiens, UniProt P41212 1-452); conditions: protein: recombinant; tags: N-terminal GST; dsDNA, one strand shown
# Procedure, shortened: as §1
# Chain of CRX (O43186 whole entry): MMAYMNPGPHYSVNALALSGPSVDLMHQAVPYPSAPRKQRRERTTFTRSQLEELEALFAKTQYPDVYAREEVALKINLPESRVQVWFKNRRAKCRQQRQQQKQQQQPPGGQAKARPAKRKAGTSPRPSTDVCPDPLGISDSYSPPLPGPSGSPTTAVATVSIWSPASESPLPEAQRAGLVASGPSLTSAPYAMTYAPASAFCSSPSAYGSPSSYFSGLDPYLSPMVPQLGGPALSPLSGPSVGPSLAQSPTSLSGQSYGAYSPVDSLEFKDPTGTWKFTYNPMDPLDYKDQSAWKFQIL
# Chain of ETV1 (P50549 whole entry): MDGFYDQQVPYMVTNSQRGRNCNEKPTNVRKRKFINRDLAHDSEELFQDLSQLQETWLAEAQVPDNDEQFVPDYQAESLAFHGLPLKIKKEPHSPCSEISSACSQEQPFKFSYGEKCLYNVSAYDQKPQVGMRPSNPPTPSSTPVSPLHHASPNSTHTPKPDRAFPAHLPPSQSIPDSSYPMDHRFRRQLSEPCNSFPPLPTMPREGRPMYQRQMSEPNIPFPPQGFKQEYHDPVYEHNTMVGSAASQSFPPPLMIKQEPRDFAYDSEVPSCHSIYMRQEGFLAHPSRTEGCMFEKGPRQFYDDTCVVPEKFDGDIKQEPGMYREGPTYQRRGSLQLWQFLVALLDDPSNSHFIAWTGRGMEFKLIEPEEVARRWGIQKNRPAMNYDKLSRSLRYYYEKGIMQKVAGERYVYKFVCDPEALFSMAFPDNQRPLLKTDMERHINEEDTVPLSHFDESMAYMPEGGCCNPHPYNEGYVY
# Chain of HSF1 (Q00613 whole entry): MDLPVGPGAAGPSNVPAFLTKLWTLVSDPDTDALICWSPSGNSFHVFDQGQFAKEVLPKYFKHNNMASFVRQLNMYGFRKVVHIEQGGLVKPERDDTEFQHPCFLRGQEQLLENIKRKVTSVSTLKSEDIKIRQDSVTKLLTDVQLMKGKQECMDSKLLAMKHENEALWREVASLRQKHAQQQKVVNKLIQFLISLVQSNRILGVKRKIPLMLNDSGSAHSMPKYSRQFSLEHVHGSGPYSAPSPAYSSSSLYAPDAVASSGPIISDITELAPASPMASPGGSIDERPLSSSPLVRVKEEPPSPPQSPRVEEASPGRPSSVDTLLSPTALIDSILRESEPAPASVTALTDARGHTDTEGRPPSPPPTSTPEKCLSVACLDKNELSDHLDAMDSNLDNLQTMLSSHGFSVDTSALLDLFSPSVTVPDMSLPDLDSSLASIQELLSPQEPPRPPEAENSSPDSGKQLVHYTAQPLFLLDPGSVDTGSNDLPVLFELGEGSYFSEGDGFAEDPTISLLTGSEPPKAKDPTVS
# Chain of ELF4 (Q99607 whole entry): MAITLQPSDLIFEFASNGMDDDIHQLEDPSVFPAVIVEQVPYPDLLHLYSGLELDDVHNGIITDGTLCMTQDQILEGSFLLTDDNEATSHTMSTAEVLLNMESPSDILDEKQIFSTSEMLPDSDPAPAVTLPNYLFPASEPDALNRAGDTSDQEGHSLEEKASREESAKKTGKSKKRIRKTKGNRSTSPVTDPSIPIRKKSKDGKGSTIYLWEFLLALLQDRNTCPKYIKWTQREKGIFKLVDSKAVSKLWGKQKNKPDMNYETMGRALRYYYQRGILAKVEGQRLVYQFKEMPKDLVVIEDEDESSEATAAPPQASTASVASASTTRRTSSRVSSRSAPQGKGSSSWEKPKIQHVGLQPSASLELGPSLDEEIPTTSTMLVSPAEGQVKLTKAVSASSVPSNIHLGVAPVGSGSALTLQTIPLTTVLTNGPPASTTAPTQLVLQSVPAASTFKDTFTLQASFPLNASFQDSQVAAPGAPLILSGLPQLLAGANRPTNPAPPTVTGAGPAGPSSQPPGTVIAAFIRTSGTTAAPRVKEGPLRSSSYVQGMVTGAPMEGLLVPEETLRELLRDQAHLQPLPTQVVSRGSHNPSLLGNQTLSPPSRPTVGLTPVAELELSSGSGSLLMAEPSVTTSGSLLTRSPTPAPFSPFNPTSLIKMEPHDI
# Chain of ETV5 (P41161 whole entry): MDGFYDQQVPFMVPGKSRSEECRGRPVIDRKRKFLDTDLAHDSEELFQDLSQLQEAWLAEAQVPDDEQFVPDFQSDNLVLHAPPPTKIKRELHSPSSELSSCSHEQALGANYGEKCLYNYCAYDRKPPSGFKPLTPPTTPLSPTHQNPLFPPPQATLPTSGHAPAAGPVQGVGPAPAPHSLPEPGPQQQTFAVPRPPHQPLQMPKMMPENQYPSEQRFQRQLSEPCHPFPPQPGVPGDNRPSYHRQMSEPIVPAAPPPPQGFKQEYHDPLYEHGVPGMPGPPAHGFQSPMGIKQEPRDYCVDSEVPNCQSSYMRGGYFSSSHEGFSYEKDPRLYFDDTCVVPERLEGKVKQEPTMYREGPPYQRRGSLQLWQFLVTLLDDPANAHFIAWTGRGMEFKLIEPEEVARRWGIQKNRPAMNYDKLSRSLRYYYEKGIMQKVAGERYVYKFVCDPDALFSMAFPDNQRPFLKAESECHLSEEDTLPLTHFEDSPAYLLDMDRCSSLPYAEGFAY
# Chain of ETV6 (P41212 whole entry): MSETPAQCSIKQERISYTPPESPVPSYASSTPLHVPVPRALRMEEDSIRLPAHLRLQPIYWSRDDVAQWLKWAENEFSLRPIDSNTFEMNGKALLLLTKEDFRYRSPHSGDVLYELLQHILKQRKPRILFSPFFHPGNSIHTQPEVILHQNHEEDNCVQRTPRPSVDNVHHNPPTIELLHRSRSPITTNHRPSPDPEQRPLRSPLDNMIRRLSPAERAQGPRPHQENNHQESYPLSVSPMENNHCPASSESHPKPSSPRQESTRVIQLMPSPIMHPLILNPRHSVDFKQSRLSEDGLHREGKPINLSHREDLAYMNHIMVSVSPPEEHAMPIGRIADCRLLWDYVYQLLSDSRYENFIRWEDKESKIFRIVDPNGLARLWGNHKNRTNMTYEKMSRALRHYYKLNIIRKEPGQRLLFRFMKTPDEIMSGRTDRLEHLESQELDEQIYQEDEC
sequence,measurement,setting,value
TTGTTA,binding signal,[1],"1.3 fold enrichment (6-mer frequency, TF over GST control)"
same,binding signal,[2],"1.31 fold enrichment (6-mer frequency, TF over GST control)"
same,binding signal,[3],"1.34 fold enrichment (6-mer frequency, TF over GST control)"
same,binding signal,[4],"1.31 fold enrichment (6-mer frequency, TF over GST control)"
same,binding signal,[5],"1.32 fold enrichment (6-mer frequency, TF over GST control)"
same,binding signal,[6],"1.47 fold enrichment (6-mer frequency, TF over GST control)"
same,binding signal,[7],"1.35 fold enrichment (6-mer frequency, TF over GST control)"
same,binding signal,[8],"1.08 fold enrichment (6-mer frequency, TF over GST control)"
same,binding signal,[9],"1.61 fold enrichment (6-mer frequency, TF over GST control)"
same,binding signal,[10],"1.35 fold enrichment (6-mer frequency, TF over GST control)"
same,binding signal,[11],"1.28 fold enrichment (6-mer frequency, TF over GST control)"
same,binding signal,[12],"1.35 fold enrichment (6-mer frequency, TF over GST control)"
same,binding signal,[13],"1.34 fold enrichment (6-mer frequency, TF over GST control)"
same,binding signal,[14],"1.26 fold enrichment (6-mer frequency, TF over GST control)"
same,binding signal,[15],"1.35 fold enrichment (6-mer frequency, TF over GST control)"
same,binding signal,[16],"1.29 fold enrichment (6-mer frequency, TF over GST control)"
same,binding signal,[17],"1.3 fold enrichment (6-mer frequency, TF over GST control)"
same,binding signal,[18],"1.33 fold enrichment (6-mer frequency, TF over GST control)"
